Source: PubChem BioAssay (NCI)
Compounds without any hit were thinned out: in the full panel of roughly 79,000, 15% have a hit. No stated cut-off is given here; in the data, active means growth inhibition above about 70%; inactive means the rest.

Assays:
[1] = NCI Yeast Anticancer Drug Screen. Data for the rad50 strain (AID 155);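 further: 0% = growth of vehicle-only cultures of the same strain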; settings: S. cerevisiae rad50 strain growth inhibition; at 50.0 µM; stronger effect = higher value
Outline: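 Compounds were tested on a yeast strain with an engineered DNA damage repair alteration; the reported value is growth inhibition normalised to vehicle treatment.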

[2] = NCI Yeast Anticancer Drug Screen. Data for the mec2-1 strain (AID 157); settings: S. cerevisiae mec2-1 strain, at 50.0 µM, stronger effect = higher value
Outline: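 Compounds were applied to mec2-1 yeast cells. Their growth was then compared with that of vehicle-treated cultures to give growth inhibition.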

[3] = NCI Yeast Anticancer Drug Screen. Data for the sgs1 mgt1 strain (AID 161);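 further: 0% = growth of cultures given vehicle only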; settings: S. cerevisiae sgs1 mgt1 strain, at 50.0 µM, stronger effect = higher value
Outline: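 Compounds are added to genetically altered yeast, and growth is compared with cultures given vehicle alone to give percent inhibition.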

[4] = NCI Yeast Anticancer Drug Screen. Data for the cln2 rad14 strain (AID 165);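 further: 0% = growth equal to vehicle treated cultures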; settings: S. cerevisiae cln2 rad14 strain, at 50.0 µM, stronger effect = higher value
Outline: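 Strain: cln2 rad14 yeast, altered in cell cycle control and DNA damage repair. Read-out: growth inhibition vs vehicle.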

[5] = NCI Yeast Anticancer Drug Screen. Data for the bub3 strain (AID 167); settings: S. cerevisiae bub3 mutant strain, at 50.0 µM, stronger effect = higher value
Outline: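 Growth of a checkpoint-deficient yeast mutant is measured after compound exposure. Values represent inhibition relative to vehicle.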

[6] = NCI Yeast Anticancer Drug Screen. Data for the mlh1 rad18 strain (AID 175); settings: S. cerevisiae mlh1 rad18 strain growth inhibition; at 50.0 µM; stronger effect = higher value
Outline: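 A repair-deficient yeast strain is exposed to test compound, and growth is scored relative to vehicle-treated controls.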

Measured: growth inhibition

CCOC(=O)c1ccc(NC(NC(=O)CC)(C(F)(F)F)C(F)(F)F)cc1
inactive: [1] -26.6% | [2] -20.4% | [3] -69.2% | [4] -19.1% | [5] -8.9% | [6] -54%

CCC(CCCN)Nc1cc(OC)cc2c(C)ccnc12 (stereo unspecified)
inactive: [1] -53.9% | [2] -3.1% | [3] 1.75% | [4] -4.5% | [5] 21.2% | [6] -21.2%

CCOc1ccc2cc3c(nc2n1)[nH]c1ccccc13
inactive: [1] -27.4% | [2] 4.15% | [3] -0.3% | [4] -16.1% | [5] 8.25% | [6] 11.1%

c1ccc(-c2ccc(-c3nnc(-c4ccc(-c5ccccc5)cc4)o3)cc2)cc1
inactive: [1] -0.95% | [2] -10.4% | [3] 2.7% | [4] -35.6% | [5] -2.6% | [6] -3.1%

CC(=O)Oc1ccc(CC(C)C(C)Cc2ccc(OC(C)=O)c(OC(C)=O)c2)cc1OC(C)=O (stereo unspecified)
inactive: [1] 51% | [2] 23% | [3] 50% | [4] 7.4% | [5] 0.5% | [6] 26.5%

CC(Nc1cccc(Cl)c1)c1ccncc1 (stereo unspecified)
inactive: [1] 4.05% | [2] 12% | [3] -15.2% | [4] -5.55% | [5] 24.6% | [6] -11.4%

S=C(NCN1CCCCC1)NCN1CCCCC1
inactive: [1] 9.55% | [2] 9.1% | [3] 4.95% | [4] -50.1% | [5] 23.8% | [6] 33.5%

COC(=O)c1cc2cc3ccccc3cc2cc1C(=O)OC
inactive: [1] 1.7% | [2] 14.4% | [3] 11.8% | [4] -13.4% | [5] -26.1% | [6] -8.8%

CC1(C)OC(=O)C=C[C@@]2(C)C1CC(=O)C1(C)C2CCC2(C)C(c3ccoc3)OC(=O)[C@H]3O[C@]321 (stereo partly specified)
inactive: [1] 2.55% | [2] -24.3% | [3] 11.3% | [4] 9.95% | [5] -7% | [6] -6.25%

NC(N)=NNC(=S)S
inactive: [1] 10.9% | [2] -5.15% | [3] 23.5% | [4] 5.1% | [5] 20.3% | [6] 12.8%

NC(N)=NS(=O)(=O)c1ccc(NC(=O)c2cccn3c(=O)c4ccccc4nc23)cc1
inactive: [1] -6.9% | [2] -2.5% | [3] 30.3% | [4] 11.7% | [5] -9.4% | [6] -20.9%

COC(=O)c1nc(N)nc(C(=O)OC)c1C(=O)/C=C/c1ccccc1
inactive: [1] -4.2% | [2] -8.5% | [3] -21.5% | [4] -16.1% | [5] -26.4% | [6] -17.6%

S=c1[nH]nc(-c2ccccc2)n1/N=C\c1ccc(-c2ccc(Cl)cc2)o1
inactive: [1] 6.4% | [2] -21.5% | [3] -0.7% | [4] 14.8% | [5] -2.35% | [6] 5.5%

CC(C)(C)CC(C)(C)c1ccc(OCCOc2ccccc2NS(=O)(=O)c2ccc(N)cc2)cc1
inactive: [1] 47.5% | [2] -0.35% | [3] 33.6% | [4] 1.1% | [5] 10.1% | [6] 23.6%

O=c1[nH]c2nc(Cl)nc(Cl)c2[nH]1
inactive: [1] 28.4% | [2] 5.55% | [3] 11.4% | [4] 12.1% | [5] 8.3% | [6] 45%

c1ccc(CCN(c2ccccc2)c2ccccc2)cc1
inactive: [1] 21.1% | [2] -2.4% | [3] -11.2% | [4] 9.8% | [5] 7.55% | [6] 1.2%

CC1CC[P+](c2ccccc2)(c2ccccc2)CC1
inactive: [1] 22.9% | [2] 17.4% | [3] 30.3% | [4] 4.5% | [5] 22.1% | [6] 32.5%

CCC(C)C1SCC(=O)N1c1nncs1 (stereo unspecified)
inactive: [1] 10.6% | [2] 7.45% | [3] 6.55% | [4] -4.6% | [5] 4.9% | [6] 16.4%

C/C(=N/O)c1cccc([N+](=O)[O-])c1
inactive: [1] -10.7% | [2] 15.5% | [3] -4.95% | [4] -14.3% | [5] -3.6% | [6] -7.15%

O=[N+]([O-])c1ccc(N/N=C/CCCCO)c([N+](=O)[O-])c1
inactive: [1] 13.3% | [2] -4.65% | [3] -0.6% | [4] -30.6% | [5] 9.85% | [6] -5.8%

Cc1cccc(C)c1NC(=S)NC=C(C(N)=O)C(N)=O
inactive: [1] -26.1% | [2] -23.6% | [3] 12.7% | [4] 3.1% | [5] -14.4% | [6] 10.6%

CCC[CH2][Ge]([CH2]CCC)([CH2]CCC)[O]C(=O)CCl
inactive: [1] -14.2% | [2] 31.7% | [3] -4.75% | [4] -52.9% | [5] -13.2% | [6] 31.9%

CC1C(=O)C(O)CC2C1(C)CCC1C2(C)CCC2(C)C3CC(C)(C)CCC3(C)CCC12C (stereo unspecified)
inactive: [1] -7.2% | [2] -2.6% | [3] -6.45% | [4] 1.2% | [5] 5.45% | [6] -4.7%

CCOC(=O)C(OCC1CC=CCC1)Sc1ccccc1 (stereo unspecified)
inactive: [1] 10.6% | [2] -24.6% | [3] -4.95% | [4] -19.3% | [5] -9.7% | [6] -13.9%

N=C(N)C1CC1
inactive: [1] -6.75% | [2] -9.5% | [3] -8.9% | [4] 12.8% | [5] 2.4% | [6] -13.2%

O=C1c2ccccc2C(C2c3ccccc3C(=O)c3cc(Br)ccc32)c2ccc(Br)cc21 (stereo unspecified)
inactive: [1] 4.25% | [2] -35.1% | [3] -9.5% | [4] -48.9% | [5] -14.1% | [6] -18.2%

Cc1ccc(C(=O)c2ccccc2)cc1C[N+](C)(C)C
inactive: [1] 20.3% | [2] 3.35% | [3] 10.3% | [4] 12% | [5] -5.3% | [6] 4.9%

COc1cccc(NC(=O)CSc2nnc(-c3ccc(NC(C)=O)cc3)o2)c1
inactive: [1] -29.2% | [2] -15.5% | [3] -15.3% | [4] 6.15% | [5] -25.4% | [6] -16.9%

COC(=O)C1(O)C(=O)NC2=C1C(=O)c1ccccc1C2=O (stereo unspecified)
inactive: [1] 9.75% | [2] 5.8% | [3] 8.05% | [4] -8.7% | [5] 28.9% | [6] 13.8%

CC(C)(C)OC(=O)NC(Cc1ccccc1)NC(=O)NC(=O)OCc1ccccc1 (stereo unspecified)
inactive: [1] -25.3% | [2] -9.85% | [3] -6.45% | [4] -0.65% | [5] -13.8% | [6] -27.1%

O=C(O)/C=C/C(=O)Nc1ncn[nH]1
inactive: [1] -3.55% | [2] -24.7% | [3] -22.9% | [4] 3.2% | [5] -34.9% | [6] -5.4%

CCCS(=O)(=O)N1CC(C)OC(C)C1 (stereo unspecified)
inactive: [1] 2.35% | [2] -16.9% | [3] 3.5% | [4] -7.1% | [5] -10.7% | [6] 3.2%

CCCCNC(=O)Oc1c(Cl)cc(Cl)c(Cl)c1[N+](=O)[O-]
inactive: [1] 16.2% | [2] 10.1% | [3] 17.9% | [4] 4.4% | [5] -11.1% | [6] 21.2%

CCn1cc(C(=O)C(=O)N(C)C)c2ccccc21
inactive: [1] 13.2% | [2] -7.75% | [3] -2.5% | [4] -3.35% | [5] 17.2% | [6] 1.95%

CC(C)C(CC(=O)O)C(=O)O (stereo unspecified)
inactive: [1] 3.8% | [2] -1.35% | [3] 10.2% | [4] -8% | [5] 3.95% | [6] 4.65%

CCc1ccc2c(c1)/C(=N\NC(N)=O)CCC2
inactive: [1] -11.2% | [2] 13.5% | [3] -12.8% | [4] -7.6% | [5] 9.8% | [6] -9.5%

COc1ccc(N=C(N)N=C(N)N)cc1
inactive: [1] -3.3% | [2] -2% | [3] -6.9% | [4] 8.2% | [5] -2.65% | [6] 0%

CCOc1ccc(N=c2ccn3ccccc3c2)cc1
inactive: [1] -2.05% | [2] -10.3% | [3] -24.2% | [4] -24.4% | [5] 8.75% | [6] -28.5%

O=C(N/N=C/c1ccccc1)C1CC1
inactive: [1] 9.35% | [2] -10.2% | [3] 10.2% | [4] 8% | [5] 9.35% | [6] 1.85%

C/C(=N\NC(=O)CCCCC(=O)N/N=C(\C)c1ccc(C)cc1)c1ccc(C)cc1
inactive: [1] -3.65% | [2] -11.3% | [3] 10.4% | [4] -45.7% | [5] -1.9% | [6] -2.7%

Cc1ccc2nc(N(C)C)cc(N(C)C)c2c1
inactive: [1] -7.1% | [2] 6% | [3] 0.2% | [4] -100% | [5] -4.1% | [6] 7.9%
